Our source for the growth inhibition values is PubChem BioAssay (NCI).

Compounds without any hit were thinned out: in the full panel of roughly 79,000, 15% have a hit. A number with no mark means an inactive call. Calls of active or inactive are those of the source. Cut-off read from the data, not from the text of the source: active = growth inhibition above about 70%; inactive = the rest.

Assay [1] is described as follows: NCI Yeast Anticancer Drug Screen. Data for the rad50 strain (AID 155).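 Note: 0% = growth of vehicle-only cultures of the same strain.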 The note with it: S. cerevisiae rad50 strain growth inhibition; at 50.0 µM; stronger effect = higher value. The essentials:
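Genetically altered yeast (DNA repair pathway); compound treatment; growth inhibition vs vehicle ctrl.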

A short description of assay [2]: NCI Yeast Anticancer Drug Screen. Data for the mec2-1 strain (AID 157). The note with it: S. cerevisiae mec2-1 strain, at 50.0 µM, stronger effect = higher value. Put shortly:
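Each compound was tested on mec2-1 yeast, a strain altered in DNA damage repair or cell cycle control. Growth inhibition is reported relative to vehicle.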

Assay [3] can be described thus: NCI Yeast Anticancer Drug Screen. Data for the sgs1 mgt1 strain (AID 161).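 Note: 0% = growth of cultures given vehicle only.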 As to conditions: S. cerevisiae sgs1 mgt1 strain, at 50.0 µM, stronger effect = higher value. Put shortly: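 Mutant yeast exposed to compound; growth scored against vehicle-only wells.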
Assay [4] in a line: NCI Yeast Anticancer Drug Screen. Data for the cln2 rad14 strain (AID 165).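 Note: 0% = growth equal to vehicle treated cultures.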 As to conditions: S. cerevisiae cln2 rad14 strain, at 50.0 µM, stronger effect = higher value. The essentials: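 Test compounds were added to cln2 rad14 yeast cultures; inhibition of growth was then determined by comparison with vehicle treatment.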
Assay [5] is described as follows: NCI Yeast Anticancer Drug Screen. Data for the bub3 strain (AID 167). The note with it: S. cerevisiae bub3 mutant strain, at 50.0 µM, stronger effect = higher value. Put shortly: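 Yeast carrying a defined mutation is treated with each compound, and growth is compared with that of vehicle-exposed cells to give inhibition.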
The nature of assay [6]: NCI Yeast Anticancer Drug Screen. Data for the mlh1 rad18 strain (AID 175). The note with it: S. cerevisiae mlh1 rad18 strain growth inhibition; at 50.0 µM; stronger effect = higher value. The essentials: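 Inhibition values reflect reduced growth of mutant yeast versus vehicle-treated controls following compound exposure; the mutations affect DNA damage repair.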

`Nc1ccn(CCO)c(=O)n1`: the growth inhibition in assay [1] was -3.95%; in assay [2], 2.05%; in assay [3], -23.2%; in assay [4], -0.8%; in assay [5], -5.3%; in assay [6], -7.95%.

For `CC1CCCCC1(O)C(C(=O)O)c1ccccc1` (stereo not drawn), the growth inhibition was -8.1% in assay [1]; -9.85% in assay [2]; 0.3% in assay [3]; -1.95% in assay [4]; -22% in assay [5]; -29.6% in assay [6].

`CC1C(=O)C(c2ccccc2)(c2ccccc2)CC[N+]1(C)C` (stereo not drawn): the growth inhibition was 1.1% in assay [1]; 5.4% in assay [2]; 2.8% in assay [3]; -13.7% in assay [4]; 4.1% in assay [5]; 10.4% in assay [6].

Take `COc1cc(OC)c(C(=O)c2ccccc2N)c(OC)c1`: the growth inhibition in assay [1] is -3.2%; in assay [2] it was -0.35%; in assay [3], -1.5%; in assay [4], 6.55%; in assay [5], -8.45%; in assay [6] it was 9.4%.

As for `CCOC(=O)/C=C\SCC(=O)OCC`, the growth inhibition in assay [1] is -8.95%; in assay [2], -4.1%; in assay [3], -6.3%; in assay [4], -33.4%; in assay [5] it was 4.1%; in assay [6], -14.9%.

For the molecule `Cc1cn2cc(-c3cccs3)nc2s1`, the growth inhibition in assay [1] was 15.2%; in assay [2] it was -1%; in assay [3], 19.4%; in assay [4], 18.6%; in assay [5], -7.8%; in assay [6] it was 15.1%.

Consider `Cc1c(-c2ccccc2)c(-c2ccccc2)c(C)c(-c2ccc3c(c2)CCCC3)c1-c1ccccc1`, for which the growth inhibition in assay [1] was -15%; in assay [2], -3.35%; in assay [3] it was -33.2%; in assay [4] it was 1.75%; in assay [5], 22.2%; in assay [6] it was -16.7%.

On to `CCOC(=O)c1ccc(NC(=O)Nc2cccc(Cl)c2)cc1`, for which the growth inhibition in assay [1] was -4.2%; in assay [2], 34.5%; in assay [3] it was 50%; in assay [4] it was -17.9%; in assay [5] it was 25.4%; in assay [6], 23.9%.

On to `COc1cc(/C=C2\Cc3ccccc3C2=O)cc(OC)c1OC`, for which the growth inhibition in assay [1] is -13%; in assay [2] it was -14.8%; in assay [3] it was -15.8%; in assay [4], 18.3%; in assay [5], -14.1%; in assay [6], -13.1%.

For `C=C(C)C(=O)OCCOCC(CC)CCCC` (stereo not drawn), the growth inhibition in assay [1] was 11.2%; in assay [2], -8.8%; in assay [3] it was -5%; in assay [4] it was -0.3%; in assay [5] it was -3.35%; in assay [6], -1.8%.

In the case of `CCCCCCCCCCCC(=O)NC(=S)Nc1ccc(N(C)C(C)=O)cc1`, the growth inhibition in assay [1] was 90.5% (active); in assay [2], 92.8% (active); in assay [3], 92.5% (active); in assay [4] it was 87.6% (active); in assay [5], 90% (active); in assay [6], 91.9% (active).

For `N#C/C(=C/C=C/c1ccco1)C(N)=O`, the growth inhibition was 9.9% in assay [1]; 1.65% in assay [2]; 15.6% in assay [3]; 10.6% in assay [4]; -6.25% in assay [5]; 13.4% in assay [6].

`COc1ccc(C2S/C(=C\c3cccc(OC)c3)C(=O)N2NC(=O)Cc2ccccc2)cc1` (stereo not drawn): the growth inhibition in assay [1] was -12.8%; in assay [2], -27.1%; in assay [3], -2.75%; in assay [4], -37.5%; in assay [5] it was -19.4%; in assay [6], -10.8%.

Regarding `CN(/N=C/c1cccc2cccnc12)c1ccccc1`, the growth inhibition in assay [1] is 8.9%; in assay [2], 6.3%; in assay [3], -0.45%; in assay [4] it was 29.4%; in assay [5], 14.6%; in assay [6], 16.7%.

As to `O=C(O)CCCC#CCCCC(=O)O`, the growth inhibition was 10.4% in assay [1]; 4.5% in assay [2]; 2% in assay [3]; 17.3% in assay [4]; 25.8% in assay [5]; -13.7% in assay [6].

Consider `CCCOc1ccc(C2=C(c3ccccc3)C(=O)C(c3ccccc3)=C2c2ccccc2)cc1`, for which the growth inhibition in assay [1] is 34.2%; in assay [2], 15.6%; in assay [3] it was 20.6%; in assay [4] it was 20.2%; in assay [5], 2.25%; in assay [6], 20.6%.

Take `O=CNC(Cc1cnc[nH]1)C(=O)O` (stereo not drawn): the growth inhibition in assay [1] was -14.4%; in assay [2], -16.9%; in assay [3] it was -48.1%; in assay [4], -68.2%; in assay [5], -25.5%; in assay [6] it was -30.2%.

Turning to `CSc1nc2c(N)ncnc2n1C`, the growth inhibition in assay [1] is 11.4%; in assay [2], 1.4%; in assay [3], 9.55%; in assay [4], 27.7%; in assay [5], 8.15%; in assay [6], 36.8%.

With `C=C1C2CC(OC(C)=O)C3(C)C(c4ccoc4)OC(=O)[C@@H](O)[C@]13OC1C[C@H](OC(C)=O)C(C)(C)[C@H](C(O)C(=O)OC)[C@]12C` (stereo partly drawn), the growth inhibition in assay [1] was -11.8%; in assay [2], -34.4%; in assay [3], 2.4%; in assay [4], 3.45%; in assay [5], -8.1%; in assay [6], 0.25%.

Turning to `O=C1NCC/C1=C\c1ccc(Cl)c(Cl)c1`, the growth inhibition was 9.4% in assay [1]; -12.4% in assay [2]; -10.3% in assay [3]; -17.6% in assay [4]; -7.7% in assay [5]; -13.5% in assay [6].

Take `Cc1cc(N2CCCCC2)nc2ccc(Cc3ccc4nc(N5CCCCC5)cc(C)c4c3)cc12`: the growth inhibition in assay [1] is 48.7%; in assay [2], -7.05%; in assay [3], -27.9%; in assay [4], -16.4%; in assay [5] it was -47.4%; in assay [6] it was 27.5%.

In the case of `COc1ccc(C)cc1NC(=S)NC(=O)c1cccc2ccccc12`, the growth inhibition was -38.6% in assay [1]; 12.9% in assay [2]; 9.85% in assay [3]; -61.1% in assay [4]; 40% in assay [5]; -1.55% in assay [6].

As to `COC(=O)c1cc(C(=CCC[C@H]2CC[C@@]3(C)C(CCC4C3CC[C@@]3(C)C4CC[C@@H]3C(C)CCCC(C)C)C2)c2cc(Cl)c(O)c(C(=O)OC)c2)cc(Cl)c1O` (stereo partly drawn), the growth inhibition in assay [1] was 0%; in assay [2], 4.1%; in assay [3] it was -10%; in assay [4], 6.6%; in assay [5] it was 5.15%; in assay [6], -18.4%.

In the case of `C=CCOC(=O)Nc1ccc(S(=O)(=O)N2CCCCC2)cc1`, the growth inhibition in assay [1] was 9%; in assay [2], 6.1%; in assay [3] it was 2.95%; in assay [4] it was -17.4%; in assay [5] it was 17.6%; in assay [6], -5.15%.

`CC(=O)N(C)c1ccccc1O`: the growth inhibition in assay [1] is 6.6%; in assay [2] it was -10.1%; in assay [3], -14.6%; in assay [4], -33.2%; in assay [5], 10.2%; in assay [6] it was -19.9%.

`O=C(O)c1ccc(OS(=O)(=O)c2ccccc2)cc1`: the growth inhibition in assay [1] was 26.5%; in assay [2], 8.1%; in assay [3] it was 39.7%; in assay [4], 22.4%; in assay [5] it was 46.9%; in assay [6], 16.3%.

With `CCC(=O)OCCN(C(=O)CC)c1ccccc1`, the growth inhibition in assay [1] is 35.6%; in assay [2], 5.75%; in assay [3] it was 22.2%; in assay [4] it was -2.5%; in assay [5], -0.05%; in assay [6], 31.4%.

As for `O=C(/C=C/c1ccc(OCC(=O)N2CCN(c3ccccc3)CC2)cc1)c1ccc(Cl)cc1`, the growth inhibition in assay [1] was 13.6%; in assay [2], 13.9%; in assay [3], -5.8%; in assay [4] it was 0.55%; in assay [5], 2.7%; in assay [6], -4.45%.

For the molecule `COc1cccc(NC(=O)CC(=O)N2N=C(n3ccc4ccccc43)CC2c2ccccc2)c1` (stereo not drawn), the growth inhibition in assay [1] was -36.3%; in assay [2], -11.4%; in assay [3] it was -6%; in assay [4], 11.1%; in assay [5], -3.1%; in assay [6], -16.6%.

For `Cc1ccc2c(c1)NC(c1ccc(C(=O)O)cc1)c1cccn1-2` (stereo not drawn), the growth inhibition was 29.7% in assay [1]; 8.95% in assay [2]; 0.45% in assay [3]; 7.7% in assay [4]; 19.3% in assay [5]; 23.2% in assay [6].

Take `C1=Nc2ccccc2/C1=C/c1cccs1`: the growth inhibition in assay [1] is 35.5%; in assay [2] it was 37%; in assay [3], 12.1%; in assay [4], -47.4%; in assay [5], 13%; in assay [6], 48.8%.

With `CC(=Nc1ccc(Cl)c(Cl)c1)c1ccncc1`, the growth inhibition in assay [1] was -31.9%; in assay [2], -10.1%; in assay [3] it was -58%; in assay [4], -31.6%; in assay [5] it was 2.1%; in assay [6], -35.1%.

In the case of `Cc1cc(Cc2cc(Cc3cc(C)cc(C(C)(C)C)c3O)c(C)cc2C)c(O)c(C(C)(C)C)c1`, the growth inhibition in assay [1] was 50.4%; in assay [2] it was 18.4%; in assay [3], 13.3%; in assay [4] it was -1.75%; in assay [5], -23.4%; in assay [6], 38.5%.

For `CN(C)c1ccc(/C=C/c2nc3ccc([N+](=O)[O-])cc3[nH]2)cc1`, the growth inhibition in assay [1] was -2.4%; in assay [2], 3.6%; in assay [3], 9.65%; in assay [4], 14.2%; in assay [5] it was 0.6%; in assay [6], 0.1%.

As for `CCN=C(c1ccccc1)N(O)c1ccccc1`, the growth inhibition is -10.7% in assay [1]; 9.2% in assay [2]; -3.15% in assay [3]; 6.35% in assay [4]; 7.7% in assay [5]; -14.1% in assay [6].

As for `COc1cc(C=O)ccc1OC(C)=O`, the growth inhibition was -33.3% in assay [1]; -15.3% in assay [2]; -35.9% in assay [3]; -31.4% in assay [4]; -10.6% in assay [5]; -24.3% in assay [6].

For the molecule `O=C1OC(c2ccccc2)=N/C1=C/N1CCCC1C(=O)O` (stereo not drawn), the growth inhibition in assay [1] was -1%; in assay [2], 5.6%; in assay [3], 15.9%; in assay [4] it was 10.1%; in assay [5], -4.4%; in assay [6], -6.3%.

For `CN1C(C(=O)Nc2nccs2)=C(O)c2ccccc2S1(=O)=O`, the growth inhibition was 2.15% in assay [1]; 7.35% in assay [2]; 19.9% in assay [3]; -11.2% in assay [4]; 7.05% in assay [5]; 21.6% in assay [6].
